# Assay results as given in the supplement of paper PMC6555819.
# Key:
# Test in all cases: PBM binding z-score (relative to random genomic background probes); higher = stronger binding; sequences stand for … in GC…GCGATTGACAGCGTAGAATGAAGG
# [1] = tested on: PPARg:RXRa DBDmut IVT, anti-RXR (DBD mutation: RXRa K156A/R161A, NR concentration 270 nM, RXRa partner concentration 90 nM)
# Method in brief: (§1)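 Ligand-free nuclear receptor dimers were applied to custom Agilent 4×180K protein-binding microarrays whose double-stranded probes carried direct-repeat seeds, single-nucleotide variants, half-site ablations and random human genomic background sequences in 34-nt variable regions. Incubation lasted 1 h. Binding z-scores were computed against the random background probes from regression-normalized fluorescence.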
# [2] = tested on: PPARg:RXRa IVT, anti-PPARg (NR concentration 270 nM, RXRa partner concentration 90 nM)
# Method in brief: as §1
# [3] = tested on: PPARg DBDmut:RXRa IVT, anti-PPARg (DBD mutation: PPARg1 K132A/R137A, NR concentration 270 nM, RXRa partner concentration 90 nM)
# Method in brief: as §1
# [4] = tested on: PPARg DBDmut IVT, anti-PPARg (DBD mutation: PPARg1 K132A/R137A, NR concentration 270 nM)
# Method in brief: as §1
# [5] = tested on: PPARg homodimer (NR concentration 180 nM)
# Method in brief: as §1
# [6] = tested on: PXR:RXRa (NR concentration 270 nM, RXRa partner concentration 90 nM)
# Method in brief: as §1
# [7] = tested on: PXR homodimer (NR concentration 270 nM)
# Method in brief: as §1
# [8] = tested on: RARa:RXR (NR concentration 270 nM, RXRa partner concentration 90 nM)
# Method in brief: as §1
# [9] = tested on: RARa homodimer (NR concentration 270 nM)
# Method in brief: as §1
# [10] = tested on: RARb:RXRa (NR concentration 270 nM, RXRa partner concentration 90 nM)
# Method in brief: as §1
# [11] = tested on: RARb homodimer (NR concentration 270 nM)
# Method in brief: as §1
# [12] = tested on: RARg:RXRa (NR concentration 270 nM, RXRa partner concentration 90 nM)
# Method in brief: as §1
# [13] = tested on: RARg homodimer (NR concentration 270 nM)
# Method in brief: as §1
# [14] = tested on: RXRa DBDmut IVT, anti-RXR (DBD mutation: RXRa K156A/R161A, NR concentration 90 nM)
# Method in brief: as §1
# [15] = tested on: RXRa homodimer (NR concentration 180 nM)
# Method in brief: as §1
# [16] = tested on: THRa:RXRa (NR concentration 90 nM, RXRa partner concentration 90 nM)
# Method in brief: as §1
# [17] = tested on: THRa homodimer (NR concentration 90 nM)
# Method in brief: as §1
# [18] = tested on: VDR:RXRa (NR concentration 270 nM, RXRa partner concentration 90 nM)
# Method in brief: as §1
# [19] = tested on: VDR homodimer (NR concentration 270 nM)
# Method in brief: as §1
Sequence,PBM binding z-score [1],PBM binding z-score [2],PBM binding z-score [3],PBM binding z-score [4],PBM binding z-score [5],PBM binding z-score [6],PBM binding z-score [7],PBM binding z-score [8],PBM binding z-score [9],PBM binding z-score [10],PBM binding z-score [11],PBM binding z-score [12],PBM binding z-score [13],PBM binding z-score [14],PBM binding z-score [15],PBM binding z-score [16],PBM binding z-score [17],PBM binding z-score [18],PBM binding z-score [19]
CGTCAAAGTTCAACTAAGGTACCGTAAAGCACGC,0.831,1.71,0.452,0.671,2.68,4.87,3.81,3.96,1.72,5.21,4.34,5.81,6.61,4.77,5.35,4.81,0.671,4.4,4.06
AGAATGAGGTAATTAAGATCAGGGAATTGCGGTC,2.2,1.37,0.265,-0.0371,-0.649,-0.0568,0.153,0.224,-0.15,0.0669,-0.177,0.105,0.0569,-0.166,0.198,1.34,0.328,0.215,-0.255
TAGCCTAGGTCAATGGGCCAGTATAGTACGCATC,1.98,3.19,-0.338,-0.429,0.9,0.686,-0.285,1.56,0.0956,3.67,3.07,3.64,4.52,0.537,2.12,2.16,0.256,1.1,0.391
TCTCGGAGGACACGAGAGGTCAGAGCTCGACATC,1.28,1.31,-0.0103,-0.495,1.51,3.78,0.385,3.56,-0.143,3.84,4.3,3.89,4.28,0.77,3.07,3.98,1.64,3.41,1.81
TCTTGTAGATCAGCAGGTTAAAAAAGCTGGCCAA,1.58,0.467,-0.542,0.0495,0.159,0.148,-0.197,0.613,-0.11,0.0554,0.0977,-0.388,-0.402,0.516,0.184,0.165,-0.53,0.495,-0.268
ACTAGCAGGCCAAGTTTAGGTCACTCAAACAAAG,0.729,1.54,-0.154,-0.113,0.824,0.86,0.177,1.7,-0.431,2.33,2.6,3,2.44,0.0394,0.727,3.43,2.59,0.781,0.966
CATACAGGGTCAGCTAGGCCAGCGTAGGGACGGC,1.15,2.23,0.338,0.666,1.25,2.09,0.247,2.95,0.0243,4.03,3.43,4.42,4.81,1.4,4.2,3.3,0.936,3.62,0.947
CCTACTCGGCCATTCAGAGGTCATTGATCATATG,2.23,1.88,0.471,0.672,2.68,4.91,3.38,4.55,1.67,3.27,4.19,4.17,3.64,2,3.59,3.32,1.99,4.06,4.02
CCATACGGGTCACTCCAGGTTATAGCATCGGAGT,1.6,3.66,-0.54,0.0685,1.66,4.94,0.464,3.54,0.63,3.54,2.96,4.24,3.85,0.942,4.03,5.15,0.591,4.11,1.76
GATACAGGGTCAAGGCCATAGTACGCGTATTGAT,2.5,4.05,0.702,-0.195,1.64,3.94,0.404,4.65,0.823,4.41,3.69,5.34,5.15,2.44,5.52,3.54,1.52,4.21,2.22
CGTCAAAGTTCAAGTAAGGTAACGTAAAGCACGC,0.544,2.41,0.93,0.765,3.47,5.21,3.9,4.3,1.99,5.29,4.18,5.63,6.15,4.54,4.68,5.33,1.95,4.46,3.69
TCATATAGGTAGAGGTGAAAGTCGAACGATATGA,2.29,2.16,2,0.275,0.614,0.78,0.269,1.22,0.173,1.31,1.04,1.18,1.11,0.392,1.77,1.41,-0.0362,0.794,0.0889
TGTCAAAGTTCAAAGGTAACGTAAGTATCCACAC,0.64,4.66,1.24,1.15,2.16,5.77,3.43,6.45,0.967,5.11,3.82,6.28,6.19,4.36,7.27,3.53,0.176,5.1,4.04
GCTATTAGTTGAAAGGCCAACCGAATGATTCTCG,0.47,0.355,0.179,-0.242,0.874,0.178,-0.082,0.627,0.368,1.56,1.27,0.828,0.862,1.04,0.44,0.141,-0.222,-0.0343,0.0426
TCTTGTAGATCAAAGATTAAGAAAGCCGAAGCCT,1.71,0.407,0.363,0.404,-0.224,0.137,-0.525,0.257,0.694,-0.16,-1.12,0.0193,-0.33,0.517,0.241,-0.201,-0.962,0.389,-0.417
ACAGACAGGGGATGAAGGTAACTCAGGCTATCAT,-0.0159,0.23,0.918,0.962,0.411,0.126,0.556,-0.0712,0.0686,0.299,0.714,0.0982,0.418,0.422,0.188,0.765,0.491,0.0836,-0.173
CCTATTAGTTGACCATAAGGGCAACGGAAGCTCG,0.458,0.449,0.427,0.782,2.06,0.568,0.623,0.736,1.45,1.54,1.92,1.29,0.865,0.278,0.632,1.84,1.47,0.803,0.902
TCGTGTAGATCAATAGAGGTTAAGAAAGTGCGCT,1.64,0.537,-0.0229,-0.0334,0.586,2.99,0.386,1.79,0.575,0.822,1.47,0.551,0.428,0.621,1.23,2.09,-0.291,1.83,0.428
TCATATAGGTAGATGCTAGGTGAAAGTCCGATCT,2.54,0.996,0.387,0.246,0.348,0.415,0.366,0.657,0.534,0.174,0.362,0.127,0.207,1.14,0.611,0.969,0.547,0.638,0.276
TCTCGGAGGACACGAAGGTCAGGGCTTTCCAGAG,1.37,0.884,-0.402,-1.18,1.07,1.89,0.452,2.52,-0.205,3.48,4.09,3.4,3.91,0.802,2.43,3.13,1.27,2.24,1.16
CAAACTAGGTCACCGGAAGGTCAAAATCCGCATG,8.74,9.07,7.15,5.58,9.41,5.86,1.73,7.2,3.23,5.11,5.17,7.81,7.09,2.39,5.88,4.39,2.94,5.69,3.11
CCTAGTTGGTTAGGAGGTCACACACCGGATATGA,1.46,3.63,0.832,1.05,4.26,4.03,1.84,4.45,1.79,3.42,3.78,4.04,3.53,0.861,3.97,3.42,2.5,3.56,3.06
TCTGCAAGGTCAGTTGGTCAGCTAACGAGCTGCC,1.67,2.69,0.998,1.09,1.99,2.09,-0.237,2.67,-0.428,4.43,3.59,4.63,5.16,2.42,2.78,3.02,0.921,2.19,1.12
GCTCGGAGGACAAGGTGAGAGCTTTGTCCGTAGA,-0.575,0.359,-0.51,-0.882,-0.374,-0.472,-0.908,-0.166,-1.13,1.52,0.56,0.159,0.805,-0.507,-0.256,1.5,0.465,-0.606,-0.74
TAGTCTAGGTCAGATCGGGCCAGTATACGCTATA,4.19,4.5,1.78,1.67,1.18,1.33,-0.0787,1.54,-0.273,3.25,2.21,2.72,3.51,-0.14,1.39,4.26,0.664,0.995,-0.0113
TCTGCTAGGTCAACGATGCTCAGCTAATCTGCTA,4,3.88,0.146,-0.121,-0.00894,0.886,-1.03,1.69,-0.557,3.82,2.66,3.76,4.76,0.989,2.18,2.47,0.23,1.15,-0.64
CCTACTGGGCCAAGGTCATTGAACAGTCAAAGCA,3.68,4.69,-0.3,-0.825,1.5,3.32,0.99,3.5,-0.309,3.5,3.4,3.82,3.72,0.677,3.68,3.5,2.14,3.39,2.77
CAAACTAGGGCACAGAGGTCAAAGTCCGTGCGTA,7.7,7.94,4.77,2.72,4.24,6.12,8.42,6.5,1.61,4.41,4.61,5.79,5.63,2.66,5.91,3.79,1.32,6.64,5.23
ATATGTGGGTTAAGGGTCATTCAGGTTGGTTCGC,7.01,7.51,2.4,2.39,3.88,5.53,3.93,6.07,3.29,3.59,3.84,4.83,3.59,2.43,6.27,3.62,2.41,5.79,4.82
CCAGACATGTGAAAGGTAACTCAGTCTGGTACGC,0.121,0.275,-0.125,0.223,0.969,0.118,-0.196,0.553,0.138,0.186,0.0662,0.308,0.362,0.289,0.767,0.162,-0.146,0.207,0.204
